Measured values: PubChem BioAssay AID1159580 (chemical genetic matrix, 2015)
The campaign covered roughly 5,500 compounds. About 2,000 (36%) were called active. Not shown: some 18% with an inconclusive outcome. Cut-off read from the data, not from the text of the source: active = normalized growth mostly below about 0.91 (no sharp cut-off); inconclusive = no clear call, values can overlap the other calls; inactive = mostly above about 0.92. The list shows a part of the results.

Assay: chemical genetic growth profiling, strain panel (AID 1159580);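 note: tested at 20 µM; growth read once vehicle control cultures reached saturation at 30 °C; 1 = growth at the plate median or of vehicle wells; lower values mean less growth of the strain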
Details: growth OD

Measured: normalized growth

CCCCCCCCCCCC1=C(O)C(=O)C=C(O)C1=O
inactive: S. cerevisiae deletion strains, locus YJL168C, strain set2, hits give low values 0.975 | S. cerevisiae deletion strains, locus YJL187C, strain SWE1 (second series), hits give low values 0.981 | S. cerevisiae deletion strains, locus YLL026W, hits give low values 0.972 | S. cerevisiae deletion strains, locus YLL041C, strain sdh2, hits give low values 0.933 | S. cerevisiae deletion strains, locus YLR058C, strain SHM2, hits give low values 1 | S. cerevisiae deletion strains, locus YLR102C, strain apc9, hits give low values 0.974 | S. cerevisiae deletion strains, locus YLR342W, strain FKS1 (second series), hits give low values 0.886 | S. cerevisiae deletion strains, locus YLR371W, strain rom2, hits give low values 0.945 | S. cerevisiae deletion strains, locus YLR384C, strain iki3, hits give low values 0.989 | S. cerevisiae deletion strains, locus YML016C, strain PPZ1, hits give low values 0.991 | S. cerevisiae deletion strains, locus YML120C, strain ndi1, hits give low values 0.952 | S. cerevisiae deletion strains, locus YML124C, strain tub3, hits give low values 0.975 | S. cerevisiae deletion strains, locus YMR078C, strain ctf18, hits give low values 0.96 | S. cerevisiae deletion strains, locus YMR205C, strain PFK2, hits give low values 0.901 | S. cerevisiae deletion strains, locus YNL322C, strain KRE1 (second series), hits give low values 0.922 | S. cerevisiae deletion strains, locus YOL012C, strain htz1 0.529 | S. cerevisiae deletion strains, locus YOR061W, strain CKA2, hits give low values 0.986 | S. cerevisiae deletion strains, locus YOR069W, strain VPS5, hits give low values 0.983 | S. cerevisiae deletion strains, locus YOR070C, strain gyp1, hits give low values 0.97 | S. cerevisiae deletion strains, locus YOR080W, strain dia2, hits give low values 0.946 | S. cerevisiae deletion strains, locus YOR184W, strain ser1, hits give low values 0.875 | S. cerevisiae deletion strains, locus YOR316C, strain cot1, hits give low values 0.999 | S. cerevisiae deletion strains, locus YPR119W, strain clb2, hits give low values 0.986 | S. cerevisiae deletion strains, locus YPR163C, strain tif3, hits give low values 0.977
active: S. cerevisiae deletion strains, locus YJR043C, strain POL32, hits give low values 0.584 | S. cerevisiae deletion strains, locus YKL068W, hits give low values 0.936 | S. cerevisiae deletion strains, locus YKL085W, strain MDH1 (second series), hits give low values 0.513 | S. cerevisiae deletion strains, locus YKL085W, strain MDH1, hits give low values 0.513 | S. cerevisiae deletion strains, locus YKL160W, strain elf1, hits give low values 0.805 | S. cerevisiae deletion strains, locus YKR001C, strain vps1, hits give low values 0.776 | S. cerevisiae deletion strains, locus YKR026C, strain gcn3, hits give low values 0.82 | S. cerevisiae deletion strains, locus YKR091W, strain srl3, hits give low values 0.911 | S. cerevisiae deletion strains, locus YLL001W, strain dnm1, hits give low values 0.502 | S. cerevisiae deletion strains, locus YLR027C, strain aat2, hits give low values 0.839 | S. cerevisiae deletion strains, locus YLR039C, strain RIC1, hits give low values 0.296 | S. cerevisiae deletion strains, locus YLR221C, strain rsa3, hits give low values 0.801 | S. cerevisiae deletion strains, locus YLR258W, strain gsy2, hits give low values 0.911 | S. cerevisiae deletion strains, locus YLR262C, strain YPT6 (second series), hits give low values 0.477 | S. cerevisiae deletion strains, locus YLR262C, strain YPT6, hits give low values 0.414 | S. cerevisiae deletion strains, locus YLR268W, strain sec22, hits give low values 0.756 | S. cerevisiae deletion strains, locus YLR320W, strain mms22, hits give low values 0.83 | S. cerevisiae deletion strains, locus YLR330W, strain CHS5, hits give low values 0.842 | S. cerevisiae deletion strains, locus YLR342W, strain FKS1, hits give low values 0.72 | S. cerevisiae deletion strains, locus YLR357W, strain rsc2, hits give low values 0.441 | S. cerevisiae deletion strains, locus YLR370C, strain arc18, hits give low values 0.242 | S. cerevisiae deletion strains, locus YLR418C, strain cdc73, hits give low values 0.819 | S. cerevisiae deletion strains, locus YML032C, strain rad52, hits give low values 0.882 | S. cerevisiae deletion strains, locus YMR058W, strain fet3, hits give low values 0.0857 | S. cerevisiae deletion strains, locus YMR125W, strain sto1, hits give low values 0.832 | S. cerevisiae deletion strains, locus YMR129W, hits give low values 0.883 | S. cerevisiae deletion strains, locus YMR223W, strain ubp8, hits give low values 0.87 | S. cerevisiae deletion strains, locus YMR231W, strain pep5, hits give low values 0.69 | S. cerevisiae deletion strains, locus YMR263W, strain SAP30, hits give low values 0.766 | S. cerevisiae deletion strains, locus YMR307W, strain GAS1, hits give low values 0.378 | S. cerevisiae deletion strains, locus YNL067W, strain RPL9B, hits give low values 0.823 | S. cerevisiae deletion strains, locus YNL071W, strain lat1, hits give low values 0.912 | S. cerevisiae deletion strains, locus YNL128W, strain TEP1, hits give low values 0.683 | S. cerevisiae deletion strains, locus YNL209W, strain ssb2, hits give low values 0.61 | S. cerevisiae deletion strains, locus YNL233W, strain BNI4, hits give low values 0.857 | S. cerevisiae deletion strains, locus YNL248C, strain rpa49, hits give low values 0.757 | S. cerevisiae deletion strains, locus YNL250W, strain rad50, hits give low values 0.738 | S. cerevisiae deletion strains, locus YNL271C, strain bni1, hits give low values 0.636 | S. cerevisiae deletion strains, locus YNL298W, strain CLA4, hits give low values 0.66 | S. cerevisiae deletion strains, locus YNL307C, strain MCK1, hits give low values 0.857 | S. cerevisiae deletion strains, locus YNR049C, strain mso1, hits give low values 0.638 | S. cerevisiae deletion strains, locus YNR052C, strain pop2, hits give low values 0.866 | S. cerevisiae deletion strains, locus YOL147C, strain pex11, hits give low values 0.871 | S. cerevisiae deletion strains, locus YOR001W, strain rrp6, hits give low values 0.86 | S. cerevisiae deletion strains, locus YOR083W, strain WHI5, hits give low values 0.807 | S. cerevisiae deletion strains, locus YOR106W, strain vam3, hits give low values 0.637 | S. cerevisiae deletion strains, locus YOR136W, strain idh2, hits give low values 0.919 | S. cerevisiae deletion strains, locus YOR144C, strain elg1, hits give low values 0.877 | S. cerevisiae deletion strains, locus YOR265W, strain rbl2, hits give low values 0.867 | S. cerevisiae deletion strains, locus YOR270C, strain vph1, hits give low values 0.298 | S. cerevisiae deletion strains, locus YOR290C, strain snf2, hits give low values 0.471 | S. cerevisiae deletion strains, locus YPL051W, strain arl3, hits give low values 0.768 | S. cerevisiae deletion strains, locus YPL055C, strain LGE1, hits give low values 0.483 | S. cerevisiae deletion strains, locus YPL078C, strain atp4, hits give low values 0.647 | S. cerevisiae deletion strains, locus YPL106C, strain sse1, hits give low values 0.794 | S. cerevisiae deletion strains, locus YPL240C, strain hsp82, hits give low values 0.907 | S. cerevisiae deletion strains, locus YPL241C, strain CIN2, hits give low values 0.851 | S. cerevisiae deletion strains, locus YPR141C, strain kar3, hits give low values 0.735 | S. cerevisiae deletion strains, locus YPR167C, strain met16, hits give low values 0.846 | S. cerevisiae deletion strains, strain wtn01, hits give low values 0.871 | S. cerevisiae strains, strain wild type, hits give low values 0.693
